Assay outcomes from PubChem BioAssay.
An excerpt weighted towards active compounds, which were near 11% of everything screened.
Insulin prom up – MIN6 insulin promoter up-regulation | z-score at 5 µM | MIN6 insulin promoter-GFP reporter, high-content imaging; hits give high values | 0.3% of 190,000 active;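 active = z-score above 3 at 5 µM with at least 500 cells counted in the well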
INS promoter inh – TRM-6 insulin promoter activity inhibition; TRM-6 cells (human fetal islet line), insulin promoter-eGFP reporter, imaging; reporter expression induced with tamoxifen; 0.9% of 130,000 active; AID 1273; inhibition, % at 2 µM;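 active = inhibition above the mean plus 3 SD, with well images judged a real hit on visual review, cut at about 60% in these data, passing the limit was not always enough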
Lmaj promast – Leishmania major promastigote growth inhibition; Leishmania major promastigotes, resazurin fluorescence viability; inhibition, % at 10 µM; 9% of 200,000 active; in the data active = inhibition above about 50%;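 note: promastigotes grown with compound for 44 hours at 28 °C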
Autophagy mod – modulators of autophagy; AID 463193; MEF GFP-LC3 puncta imaging; test concentration mostly 10 µM; calls only at 10 µM (by protocol); 0.98% of 190,000 active;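 active = percentage of spot-positive cells more than 3 SD above its plate mean, without a fluorescence outlier flag or 80% toxicity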;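 note: spot-positive cell cutoff set from DMSO-treated cells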
WT yeast gro inh – growth inhibition of WT yeast, mitochondrial fusion screen. mitochondrial fusion phenotypic screen, WT strain. inhibition, % at 10 µM. 2.1% of 190,000 active. AID 1362; in the data active = inhibition above about 58%; tested in S. cerevisiae
Active calls of the source: *.

How did C=CCSc1ncnc2sc(C)c(C)c12 do in these assays?
Insulin prom up: -0.55; INS promoter inh: 0; Lmaj promast: 54*; Autophagy mod: inactive; WT yeast gro inh: 7

What do the screens show for `Cc1nnc(SCC(=O)Nc2cc(S(=O)(=O)N3CCCC3)ccc2Cl)s1`?
Insulin prom up: -0.15

How did c1ccc(COc2ccc(OCCCn3cncn3)cc2)cc1 do in these assays?
Insulin prom up: 0.45; INS promoter inh: -19; Lmaj promast: -6; Autophagy mod: inactive; WT yeast gro inh: 4

Results for CCn1c(SCC(=O)NCc2ccco2)nnc1-c1ccncc1 ?
Insulin prom up: -0.37; INS promoter inh: -25; Lmaj promast: 10; Autophagy mod: inactive; WT yeast gro inh: -17

Results for O=C1CC(C(F)(F)C(F)(F)C(F)(F)F)=Nc2ccccc2N1 ?
INS promoter inh: 31; Lmaj promast: -3; Autophagy mod: inactive; WT yeast gro inh: 16

How did Cc1ccccc1NC(=O)C1Cc2ccccc2CN1C(=O)OCc1ccccc1 (stereo not drawn) do in these assays?
Insulin prom up: -0.13; INS promoter inh: -15; Lmaj promast: 92*; Autophagy mod: inactive; WT yeast gro inh: 12

Results for O=C(CCCSc1nnnn1-c1cccc2ccccc12)c1ccc(F)cc1 ?
Insulin prom up: -2.2; Lmaj promast: 0; Autophagy mod: inactive; WT yeast gro inh: 11

How did Cc1cc(C)c2cccc(N)c2n1 do in these assays?
Insulin prom up: 0.32; Lmaj promast: -5; Autophagy mod: inactive; WT yeast gro inh: 5

What do the screens show for `CC1CN=C(N(C(=O)Nc2ccccc2)c2ccc(S(=O)(=O)N3CCOCC3)cc2)S1` (stereo not drawn)?
Insulin prom up: -1.3; INS promoter inh: 29; Lmaj promast: 7; Autophagy mod: inactive; WT yeast gro inh: -4

What do the screens show for `Cc1cc(C)nc(NC(=O)c2cc([N+](=O)[O-])cc([N+](=O)[O-])c2)n1`?
Insulin prom up: -0.54; Lmaj promast: 59*; Autophagy mod: inactive; WT yeast gro inh: 3

How did CCOc1ccc(CNCc2cccnc2)cc1 do in these assays?
INS promoter inh: 25; Lmaj promast: 90*; Autophagy mod: inactive; WT yeast gro inh: -8

What do the screens show for `O=C(Oc1cccc2cccnc12)c1cccc(-n2cnnn2)c1`?
Insulin prom up: 0.11; INS promoter inh: 33; Lmaj promast: -6; Autophagy mod: inactive; WT yeast gro inh: 8

Results for CCOC(=O)C1(Cc2ccccc2)CCCN(C2CCCC2)C1 (stereo not drawn) ?
Insulin prom up: -0.2; INS promoter inh: -100; Lmaj promast: 76*; Autophagy mod: inactive; WT yeast gro inh: -15

How did Cn1c(O)c(N=Nc2ccc(F)cc2)c2ccccc21 do in these assays?
Insulin prom up: -0.29; INS promoter inh: -55; Lmaj promast: -7; Autophagy mod: inactive; WT yeast gro inh: 2

Results for CC(NC(=O)c1ccccc1)c1ccc(Br)cc1 (stereo not drawn) ?
Insulin prom up: -0.07; INS promoter inh: 88*; Lmaj promast: 55*; Autophagy mod: inactive; WT yeast gro inh: -16

How did Cc1cccc(CN2CCN(c3nc4nonc4nc3NC3CC3)CC2=O)c1 do in these assays?
Insulin prom up: -0.09; Lmaj promast: 0; Autophagy mod: inactive; WT yeast gro inh: 8

How did Cc1ccc(-n2c(SCC(=O)N3CCCC3)nc3c(c2=O)SCC3)cc1 do in these assays?
Insulin prom up: -0.58; Lmaj promast: -5; Autophagy mod: inactive; WT yeast gro inh: -15

Results for CCNC(=O)C(=O)NCC1OCCCN1S(=O)(=O)c1cccs1 (stereo not drawn) ?
Insulin prom up: 0.33; INS promoter inh: -33; Lmaj promast: -6; Autophagy mod: inactive; WT yeast gro inh: -1

Results for O=C(NC(CC(=O)N1CCN(c2ccc([N+](=O)[O-])cc2)CC1)c1ccccc1)c1ccccc1Cl (stereo not drawn) ?
Insulin prom up: -1.9; INS promoter inh: 39; Lmaj promast: 83*; Autophagy mod: inactive; WT yeast gro inh: -4

How did CCCCn1c(NS(=O)(=O)c2ccccc2)c(S(=O)(=O)c2ccc(C)cc2)c2nc3ccccc3nc21 do in these assays?
Insulin prom up: -0.1; Lmaj promast: 51*; Autophagy mod: inactive; WT yeast gro inh: 12

What do the screens show for `CCOC(=O)c1ccc(N=C2C(=S)N(c3ccc(C(=O)OCC)cc3)C(=N)N2/N=C/c2ccccc2)cc1`?
Insulin prom up: inconclusive; INS promoter inh: -52; Lmaj promast: 100*; Autophagy mod: inactive; WT yeast gro inh: 21

Results for CCC(Sc1nc2c(cnn2-c2ccc(Cl)cc2)c(=O)[nH]1)C(=O)OC (stereo not drawn) ?
Insulin prom up: 1.7; INS promoter inh: 80*; Lmaj promast: -5; Autophagy mod: inactive; WT yeast gro inh: -8

Results for O=S1(=O)N=C(N(CCO)/N=C/C=C/c2ccccc2)c2ccccc21 ?
Insulin prom up: -0.18; INS promoter inh: 33; Lmaj promast: 53*; Autophagy mod: inactive; WT yeast gro inh: -14

How did CC(/C=N/Nc1nc(N2CCCCC2)nc(N2CCCCC2)n1)=C\c1ccccc1 do in these assays?
Insulin prom up: -0.92; Lmaj promast: 19; Autophagy mod: inactive; WT yeast gro inh: 11

How did Cc1cc(C)n(CC(O)COc2ccc(OCC(O)Cn3nc(C)cc3C)cc2)n1 (stereo not drawn) do in these assays?
INS promoter inh: -360; Lmaj promast: -3; Autophagy mod: inactive

Results for OC(COc1ccc(OCc2ccccc2)cc1)CN1CCCCC1 (stereo not drawn) ?
Insulin prom up: -0.76; INS promoter inh: -63; Lmaj promast: 96*; Autophagy mod: inactive; WT yeast gro inh: 11

Results for CCOc1ccccc1N1CC(C(=O)Nc2ccccc2N2CCOCC2)CC1=O (stereo not drawn) ?
Insulin prom up: 0.67; Lmaj promast: -7; Autophagy mod: inactive; WT yeast gro inh: -21

What do the screens show for `CC1(C)CC(NC(=O)C23CCC(C)(C(=O)C2)C3(C)C)CC(C)(C)N1` (stereo not drawn)?
Insulin prom up: -0.27; INS promoter inh: -9; Lmaj promast: -4; Autophagy mod: inactive; WT yeast gro inh: 5

Results for COc1ccc(/C=N/NC(=O)c2nn(-c3ccc(Cl)cc3)c(=O)c3c(N)scc23)cc1 ?
Insulin prom up: -0.75; INS promoter inh: -43; Lmaj promast: 69*; Autophagy mod: inactive; WT yeast gro inh: 44

What do the screens show for `CN(c1ccc(F)cc1)S(=O)(=O)c1ccc(Cl)c(C(=O)OCC(=O)NCc2ccco2)c1`?
Insulin prom up: -0.3; INS promoter inh: -64; Lmaj promast: -3; Autophagy mod: inactive; WT yeast gro inh: 3

Results for CCN1CCN(C(=S)Nc2cccc([N+](=O)[O-])c2)CC1 ?
Insulin prom up: 0.78; Lmaj promast: -5; Autophagy mod: inactive; WT yeast gro inh: -20

How did CCOC(=O)c1cnc(-c2ccccc2)nc1-c1ccccc1 do in these assays?
Insulin prom up: 0.73; INS promoter inh: 37; Lmaj promast: 24; Autophagy mod: inactive; WT yeast gro inh: 65*

Results for Oc1ccc(N=Nc2ccc3c(c2)OCCO3)c2cccnc12 ?
Insulin prom up: -3.4; Lmaj promast: 100*; Autophagy mod: inactive; WT yeast gro inh: 8

How did N=c1n(CCN2CCOCC2)c2ccccc2n1Cc1ccccc1Br do in these assays?
Insulin prom up: -1.4; Lmaj promast: 95*; Autophagy mod: inactive; WT yeast gro inh: -21
